Shown are actives, neighbours in structure and some others; about 0.65% of the full set was active somewhere.
ugtP null kill: growth inhibition of S. aureus ugtP deletion strain. AID 1259309. actives 0.54% (n = 330,000). growth inhibition, % (concentration not given with the values). S. aureus RN4220 ugtP deletion, OD600 growth, 16 h; in the data active = growth inhibition above about 68%
BJeLR lethal: BJeLR cell viability loss. AID 1554. BJeLR (HRASV12) viability, CellTiter-Glo ATP luminescence, 48 h. actives 0.17% (n = 300,000). inhibition, % (concentration not given with the values); in the data active = inhibition above about 50%
RN4220 kill: S. aureus RN4220 growth inhibition. OD600, 16 h. inhibition, % (no concentration beside the values). actives 0.33% (n = 330,000); in the data active = inhibition above about 85%
Hits are given with their value; – = inactive; · = no result given.

SMILES	ugtP null kill	BJeLR lethal	RN4220 kill
CC(=O)c1ccc(NC(=S)Nc2ccc(N3CCOCC3)cc2)cc1	–	–	–
CCN(CC)c1ccc(/C=N/Nc2nc(C)cc(=O)[nH]2)c(O)c1	·	67	·
Cc1cccc(C(=O)N2CCC(N3CCC(C(=O)N4CCOCC4)CC3)CC2)c1	–	–	–
COc1cc(NS(=O)(=O)c2ccc(NC(=O)COc3ccccc3Cl)cc2)nc(OC)n1	–	–	–
Cn1c(=O)c2c(nc(SCc3ccccc3F)n2C)n(C)c1=O	–	–	–
Cc1c(CCOC(=O)C23CC4CC(CC(C4)C2)C3)sc[n+]1Cc1ccccc1	–	–	–
O=Cc1cn[nH]c1-c1cccc([N+](=O)[O-])c1	–	–	–
Cc1ccccc1C(=O)N1CCC(C(=O)NC2CCCCC2)CC1	–	–	–
CC(=O)c1c(C)[nH]c(C(=O)Nc2nc(-c3ccc(Cl)cc3)cs2)c1C	90	–	–
Cc1nn2c(=O)cc(CSCC(=O)Nc3ccccc3Cl)nc2s1	–	–	–
CC1CCC(C(C)C)C(OC(=O)C[n+]2cc(-c3ccc(Cl)cc3)n3c2CCC3)C1 (stereo not given)	101	–	101
CC1CC(C)CN(C(=O)/C(=C\c2ccccc2)c2ccccc2)C1 (stereo not given)	–	–	–
CCOC(=O)C(=O)Cc1nc(OCc2ccccc2)cc(OCc2ccccc2)n1	–	·	–
CN1C(=CC=NNC(=O)c2ccccc2Br)C(C)(C)c2ccccc21	88	·	–
CC(C)(C)c1ccc(Cn2ccc(-c3ccc4c(c3)OCO4)n2)cc1	93.4	–	–
Cc1nc2cc(C(F)(F)F)ccc2n1CCNc1nc(-c2ccc(F)cc2)cs1	–	–	–
Cc1ccc(NC(=O)c2cc([N+](=O)[O-])ccc2N2CCCC2)cc1	–	–	–
Cc1ccc(N2C(=O)c3ccc(C(=O)Nc4cccnc4)cc3C2=O)c(C)c1	–	–	–
O=C(Nc1ccc([N+](=O)[O-])cc1)C(=O)Nc1cccc(C(=O)O)c1	·	–	·
Cc1cc(C)c2c(CC(=O)NN(C)C)coc2c1	–	–	–
O=c1[nH]c(=O)n(C2CC(O)C(CO)O2)cc1C(F)(F)F (stereo not given)	–	·	–
CC(=O)Nc1ccc(S(=O)(=O)N(C)CC(=O)Nc2ccc(Br)cc2F)cc1	–	–	–
Oc1c(Cl)cc(Cl)cc1CN1CCN(Cc2ccccc2)CC1	–	–	–
O=C(NC(=S)Nc1ccc(S(=O)(=O)Nc2nccs2)cc1)c1ccccc1	91	–	–
Cc1ccc(NC(=O)c2ccc(OC(=O)CCN3C(=O)c4ccccc4C3=O)cc2)cc1	–	–	–
SMILES	ugtP null kill	BJeLR lethal	RN4220 kill
CC(C)Oc1nc(-c2ccc(Cl)cc2)nc2ccccc12	–	–	–
Cc1ccc(C=NNC(=O)c2cc(-c3ccncc3)nc3ccccc23)o1	–	·	–
C=CC[n+]1ccc(/C=C2\C=Cc3cc(C)ccc3N2CC)c2ccccc21	93	·	92
CCCCCCCn1c(=O)c(C(=O)Nc2cnccn2)c(O)c2ccccc21	98	–	98
Cn1cnnc1Sc1ccc(C(=O)NCCC23CC4CC(CC(C4)C2)C3)cc1[N+](=O)[O-]	–	–	–
CN1CCC(N2CCN(c3cccc(C(F)(F)F)c3)CC2)CC1	–	–	–
Cc1ccc(CN2C(=O)/C(=C\c3ccc(C(=O)NCc4cccnc4)cc3)Oc3ccccc32)cc1	–	113	–
Cc1ccc(CON=CC2=C(Cl)c3ccccc3CC2)cc1	95.2	·	–
CCOc1ccc(NC(=O)c2cc3ccccc3cc2OC)cc1	–	–	–
Cc1cccc(/C=C/C(=O)c2cc(Br)ccc(=O)c2O)c1	99	–	99
O=C(CCl)N1c2ccccc2SCC1c1ccccc1 (stereo not given)	·	–	·
CCN1/C(=C/c2cc[n+](CCCS(=O)(=O)[O-])c3ccccc23)Sc2ccccc21	–	–	–
COc1ccc(Nc2nc(-c3ccccc3O)nc3ccccc23)cc1	94	–	–
Cc1cc2c(cc1C)C(=O)C(Br)=C(N)C2=O	–	·	–
COc1ccc(CC(=O)Nc2ccc(-c3csc(C)n3)cc2)cc1	–	–	–
CC(C(=O)NCCN1C(=O)SC(=Cc2cccnc2)C1=O)N1C(=O)c2ccccc2C1=O (stereo not given)	–	·	–
CCN(C[C@H]1N[C@@](Cc2ccccc2)(C(=O)OC)[C@H]2C(=O)N(Cc3ccccc3)C(=O)[C@@H]12)C(=O)Nc1ccc(C)cc1	–	·	–
CCC(C)C1CN=C(N)N1CCc1cccc(F)c1 (stereo not given)	–	·	–
c1ccc(Nc2nc(-c3ccccc3)nc3ccccc23)cc1	–	–	–
O=C(Nc1nc2c(F)cccc2s1)c1ccc([N+](=O)[O-])o1	–	–	–
CCOC(=O)c1oc2ccc(CNC3CCCCC3)c(Cl)c2c1C	82	–	–
CCCCCn1c(=O)c(C(=O)Nc2cnccn2)c(O)c2ccccc21	99	–	–
O=C(O)c1ccc(-[n+]2c(-c3ccccc3)cc(-c3ccccc3)cc2-c2ccccc2)cc1	–	–	–
FC(F)Sc1ccc(NC(=S)NCC2CCCCC2)cc1	100	–	99
CN(CC(=O)Nc1ccccc1Br)C(=O)c1ccncc1	–	–	–
SMILES	ugtP null kill	BJeLR lethal	RN4220 kill
CN1CCN(C(=O)CCN2C(=O)/C(=C\c3ccc(Cl)cc3Cl)SC2=S)CC1	–	–	–
O=C(COc1coc(CN2CCN(c3ccccc3)CC2)cc1=O)NCC1CCCO1 (stereo not given)	–	–	–
O=C(CCc1nnc(COc2ccccc2)o1)NCc1ccc(Cl)s1	–	–	–
CC(C)c1ccc(NC(=O)C(c2ccc3c(c2)OCO3)N2CCCCC2)cc1 (stereo not given)	–	–	–
Cc1ccccc1CN1CCN(C(C)C(=O)NCc2ccccc2)CC1 (stereo not given)	–	–	–
O=C(O)c1cc(-c2ccc(-c3c(-c4ccc5c(c4)OCO5)noc3-c3ccsc3)cc2)nc2ccccc12	94	–	96
Cc1ccc(OC(=O)CCN2C(=O)c3ccccc3C2=O)cc1C	89.6	–	–
O=C1/C(=C\c2ccc(Cl)cc2Cl)N2CCC1CC2	–	–	–
O=C(CNc1ccccc1)NN=Cc1ccc([N+](=O)[O-])o1	–	·	–
NC1=C(Br)C(=O)c2ccccc2C1=O	95	–	–
CC(=O)c1c(C)[nH]c(C(=O)Nc2nc(-c3ccc(-c4ccccc4)cc3)cs2)c1C	–	–	–
O=C(/C=C/c1ccco1)NC(=S)Nc1cccc(-c2nc3ccccc3o2)c1	97.9	–	–
O=[N+]([O-])c1ccc(N=NN(CCO)CCO)cc1	–	–	–
Nc1ccc(N2CCCC2)c(S(=O)(=O)Nc2cccc(C(F)(F)F)c2)c1	–	·	–
COc1ccc(C)cc1Nc1c2c(nc3ccccc13)CCC2	–	56	–
CNC[C@H](CC1CCCCC1)NC[C@H](CO)NCC1(c2ccccc2)CC1	·	–	·
Cc1sc(NC(=O)c2ccco2)c(C(c2cccnc2)N2CCCC2)c1C (stereo not given)	–	–	–
COc1cc2sc3ccc(-c4ccc5[nH]ccc5c4)cc3c(=O)c2cc1OC	–	–	–
Cc1cccc(N2CCN(C(=O)c3ccccc3NC(=O)C3=CSCCO3)CC2C)c1 (stereo not given)	–	–	–
CCCCN1C(=N)N(C(CCC)CN2CCCC2CN2C(N)=NCC2Cc2ccccc2)CC1Cc1ccccc1 (stereo not given)	98	·	–

Source: PubChem BioAssay
